# Most compounds without a hit are left out; they make up all but 4.8% or so of the library.
# hgDAF12 agonist: hgDAF-12 agonism, primary luciferase screen. HEK293 GAL4-hgDAF12 UAS-luciferase reporter, agonist luminescence; normalized to butyrate control. actives 1.8% (n = 370,000). AID 687014. activation, % at 6.8 µM;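 active = activation above a cutoff set at the mean of all screened compounds plus 3 SD, cut at about 10% in these data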;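 also: 0% = DMSO wells and 100% = sodium butyrate wells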
# hcDAF-12 act: activators of H. contortus DAF-12 nuclear receptor; actives 1.4% (n = 370,000); AID 652067; HEK293 hcDAF-12 lit1-tk-luc reporter, luminescence; 0% DMSO, 100% Δ7-dafachronic acid; activation, % at 6.8 µM;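 active = activation above the mean of all tested compounds plus 3 SD, cut at about 5.5% in these data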;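 also: 100% = response to 3 µM Δ7-dafachronic acid high control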
# SMARCA2 activ: increases SMARCA2 function in MMTV reporter cells; MG213 cells, MMTV-luciferase reporter, dexamethasone, overnight; activation, % at 9.1 µM; actives 1% (n = 370,000); AID 652017; in the data active = activation above about 7.8%;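 also: 0% = vehicle wells and 100% = reference activator wells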
# ssDAF-12 act: S. stercoralis DAF-12 activation, primary screen; activation, % at 6.8 µM; HEK293 ssDAF-12/GRIP1 lit1-tk-luc reporter, luminescence; % of 3 µM dafachronic acid response; actives 1% (n = 370,000);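 active = activation above the mean over all tested compounds plus 3 SD, cut at about 0.9% in these data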;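 also: 0% = DMSO-only wells and 100% = 3 µM delta7-dafachronic acid wells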
# DAX1 inh-1: inhibitors of DAX1 repression of SF-1 activated StAR promoter | actives 1.1% (n = 370,000) | AID 652010 | inhibition, % at 6.8 µM | HEK293T StAR-luciferase reporter, SF-1/DAX-1 repression relief;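 active = inhibition above the mean over all tested compounds plus 3 SD, cut at about 3.6% in these data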;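 also: 0% = DAX-1 cells with DMSO and 100% = cells lacking DAX-1 with DMSO; higher inhibition means more luminescence from relief of DAX-1 repression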
# DAX1 inh-2: NR0B1 (DAX1) inhibition; P51843; HEK293 Gal4-DAX1 luciferase reporter, luminescence; inhibition, % at 6.75 µM; actives 0.99% (n = 340,000);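 active = inhibition above the mean over all tested compounds plus 3 SD, cut at about 4.2% in these data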;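 also: 0% = DAX1-transfected cells with DMSO and 100% = empty-vector control cells with DMSO; inhibition shows as a rise in luminescence from relieved DAX1 repression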
# LXRb hcDAF ctr: counter-screen for hcDAF-12 agonists: agonists of human LXR-beta. shares compounds with hcDAF-12 act. HEK293 Gal4-LXR tk-luc reporter, luminescence, 24 h; normalized: DMSO 0%, positive control 100%. activation, % at 6.8 µM. 3,400 tested, under 10 active. AID 743027;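 active = mean percent activation of the reporter above a cutoff set as the average over tested compounds plus their standard deviation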
# Target sequence (P55055 whole entry, looked up, the tested form may be a part): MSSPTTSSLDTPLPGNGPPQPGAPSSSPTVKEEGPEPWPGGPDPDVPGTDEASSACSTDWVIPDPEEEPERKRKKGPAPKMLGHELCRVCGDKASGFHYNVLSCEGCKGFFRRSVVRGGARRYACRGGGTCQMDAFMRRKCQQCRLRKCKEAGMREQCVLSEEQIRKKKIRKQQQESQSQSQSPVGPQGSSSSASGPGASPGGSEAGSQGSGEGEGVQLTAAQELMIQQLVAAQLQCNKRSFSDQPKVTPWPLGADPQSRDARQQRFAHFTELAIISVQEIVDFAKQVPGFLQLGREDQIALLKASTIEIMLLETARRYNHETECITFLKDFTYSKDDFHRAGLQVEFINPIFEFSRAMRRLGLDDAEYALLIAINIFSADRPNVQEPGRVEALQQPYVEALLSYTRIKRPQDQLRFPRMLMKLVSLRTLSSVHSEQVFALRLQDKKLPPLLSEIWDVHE
# hcDAF12 conf: hcDAF-12 agonism, confirmation assay; shares compounds with hcDAF-12 act; HEK293 hcDAF-12 lit1-tk-luc reporter, luminescence; % of Δ7-dafachronic acid response; activation, % at 6.8 µM; actives 61% (n = 3,400);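 active = mean activation across triplicate tests above the threshold derived from the earlier primary screen, cut at about 5.5% in these data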;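 also: 0% = DMSO only wells and 100% = 3 µM Δ7-dafachronic acid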
# * marks the source's active call; other numbers are inactive results; nt = not tested or not shown.
SMILES,hgDAF12 agonist,hcDAF-12 act,SMARCA2 activ,ssDAF-12 act,DAX1 inh-1,DAX1 inh-2,LXRb hcDAF ctr,hcDAF12 conf
Cc1cc(Nc2ccc(OC(F)F)cc2)cc(=O)n1-c1ccc(OC(F)F)cc1,-2,-2,-3,-2,-2,nt,nt,nt
CCOc1ccc(Br)cc1CNCCN1CCOCC1,0,13*,-4,-1,0,0,0,1
COc1ccc(NCC(=O)N/N=C/C=C\c2ccccc2)cc1,6,7.6*,0,-1,1,-1,0,0
CC(C)c1ccc2oc(-c3ccc(N)cc3)nc2c1,8,12*,2,1,2,-2,2,15*
COC(=O)c1ccc2nc(-c3ccco3)c(Cc3ccsc3)n2c1,1,2,-4,-1,-1,nt,nt,nt
O=C1Nc2cc(C(=O)NCCCN3CCCC3)ccc2S/C1=C/c1ccccc1F,0,-2,1,-2,3,0,nt,nt
O=C(NC(=S)Nc1nc2c(s1)CCCC2)c1ccccc1,11*,12*,3,1.0*,2,1,2,16*
Cc1cccc(OCCCn2c(=O)sc3ccccc32)c1,6,2,0,0,0,0,nt,nt
Cc1nnc(NC2=NCCC2)o1,-1,3,-1,-2,0,0,nt,nt
COc1ccccc1Nc1ncc(-c2cccs2)s1,9,11*,6,1.3*,2,3,1,15*
COC(=O)C1=C(C)N(Cc2ccccc2C(F)(F)F)C(=NCc2cccc(C(F)(F)F)c2)NC1c1ccc(F)cc1 (configuration not stated),4,2,-3,-1,-1,nt,nt,nt
O=C1c2cccc3cccc(c23)C(=O)N1CCc1ccccc1,8,14*,4,2.1*,2,1,1,9.4*
Cc1cc(NC(=O)COC(=O)c2oc3c(Cl)cccc3c2C)no1,2,6.8*,-3,0,0,3,0,3
c1cncc(-c2nc(-c3ccc4c(c3)OCO4)cs2)c1,12*,6.8*,7,0,2,1,1,5
C/C(=N\NC(=O)Nc1ccccc1)c1ccc2ccccc2c1,-1,-1,0,-1,0,1,nt,nt
Cc1nc(-c2ccc(NC(=O)c3ccccc3)cc2)cs1,12*,6.7*,3,1.2*,4.5*,-2,2,8.0*
CCC(O)(c1ccc(NC(=O)OC(C)(C)C)cc1)c1cc(OC)cc(OC)c1 (configuration not stated),-4,-2,-4,-1,-1,nt,nt,nt
O=C(Nc1ccc(-n2cnnn2)cc1)c1cn2ccccc2n1,nt,nt,nt,nt,nt,0,nt,nt
Cn1c(NC(=S)Nc2ccccc2)nc2ccccc21,11*,7.9*,6,1,2,0,1,5
CCCCOCCCNC(=O)C[C@@H]1C(=O)N(CCc2ccc(Cl)cc2)C2=CCCC[C@]21C(=O)OCC,2,-3,-2,-1,-2,nt,nt,nt
CCOC(=O)c1c(C)nc(-c2ccccc2)nc1N,16*,9.2*,1,1.5*,3,4.8*,1,14*
O=C(NC(=S)Nc1nc2ccccc2s1)c1cccs1,9,13*,7,1,2,5.1*,1,17*
N/C(=N\N=C\c1ccc(O)cc1)c1nonc1N,16*,7.9*,0,0,4,3,1,5
CCOC(=O)N=Nc1c(O)n(C)c2ccccc12,5,7.3*,1,0,0,-1,0,2
Cc1ccc(C(=O)NC(=S)Nc2c(C)ccc3nsnc23)cc1,0,7.6*,2,1.6*,0,0,0,3

# From PubChem BioAssay
